Assay outcomes: PubChem BioAssay, National Center for Advancing Translational Sciences (NCATS)
ELG1 genotoxic: inducers of genotoxicity in HEK293T ELG1-luciferase cells; 330,000 compounds, 1.3% hits; HEK293T ELG1-luciferase reporter, luminescence, 16 h; Potency, µM (top dose mostly 46 µM), inactives show at the highest dose activity change, positive = activation, hits mostly activators; further: % of control where 0% means no effect; nearly all actives have a fitted effect of over 60% in size
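Screening used a luciferase reporter fused to human ELG1 in HEK293T cells. Luminescence was read on a CCD plate imager after 16 hr exposure and 30 min ONE-Glo incubation.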
Rab9 prom act: activators of Rab9 promoter. Huh7 Rab9 promoter-luciferase reporter, luminescence, 24 h. Potency, µM (top dose mostly 9.22 µM), for inactives: at the top dose activation, negative = inhibition, hits mostly activators. 320,000 compounds, 2.8% hits. AID 485297; further: % of control where 0% means no effect; nearly all actives have a fitted effect of over 60% in size
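Luciferase signal after 10 min detection reagent at ambient indicates Rab9 promoter upregulation; stably transfected Huh7 cells were treated 24 h with compound in DMSO at 37 °C, 5% CO2.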
SMN2 splice up: increases expression of the SMN2 splice variant. HEK293 SMN2-luciferase splicing reporter, luminescence, 30-36 h. Potency, µM (doses to about 46.1 µM), without a hit: top-dose activity change, positive = activation, most hits filed as activators. 210,000 compounds, 2.8% hits; further: % of control where 0% means no effect; nearly all actives have a fitted effect of over 55% in size
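HEK293 cells carry an SMN2 minigene-luciferase reporter in which exon 7 inclusion puts luciferase in frame. Cells were seeded at 2000 cells/well, attached for 10-12 hours, then exposed to compounds for 30-36 hours at 37C before ONE-Glo luminescence.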
NPC1 promoter act: activators of NPC1 promoter. Huh7 NPC1 promoter luciferase reporter, 24 h. Potency, µM (series often up to 9.22 µM), for inactives: top-dose activation, most hits filed as activators. 320,000 compounds, 2.4% hits. AID 485313; further: % of control where 0% means no effect; nearly all actives have a fitted effect of over 60% in size
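Cells: Huh7 expressing luciferase under the NPC1 promoter, 1500/well. Seeded 2 h, compound added, incubated 24 h at 37 °C. Luciferase reagent, 10 min ambient, then luminescence.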
Luc counter: counter-screen: inhibitors of Kinase-Glo firefly luciferase. Q27757. Kinase-Glo luciferase, ATP luminescence, 8 min. Potency, µM (series often up to 38.3 µM), for inactives: at the highest dose activity change, negative = inhibition, actives largely listed as inhibitors. 200,000 compounds, 0.28% hits. AID 1379; further: on the % scale 0 is the no-effect control and ±100 the full control effect; nearly all actives have a fitted effect of over 60% in size
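Compound is pinned into ATP-containing buffer (10 uM ATP, imidazole pH 7.2, 7 mM MgCl2). Kinase-Glo luciferase reagent is then added. Light output is recorded following an 8-min room-temperature incubation.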
FLuc modulator: counter-screen for miR-21 project: firefly luciferase inhibitors or activators; 360,000 compounds, 6.9% hits; purified FLuc, Km substrates, luminescence inhibition; P08659; AID 588342; Potency, µM (series often up to 57.5 µM), for inactives: at the top dose activity change, negative = inhibition, actives largely listed as inhibitors;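 further: plate controls were vehicle for no effect and reference inhibitor for full effect; nearly all actives have a fitted effect of over 55% in size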
Target sequence (P08659 whole entry, looked up): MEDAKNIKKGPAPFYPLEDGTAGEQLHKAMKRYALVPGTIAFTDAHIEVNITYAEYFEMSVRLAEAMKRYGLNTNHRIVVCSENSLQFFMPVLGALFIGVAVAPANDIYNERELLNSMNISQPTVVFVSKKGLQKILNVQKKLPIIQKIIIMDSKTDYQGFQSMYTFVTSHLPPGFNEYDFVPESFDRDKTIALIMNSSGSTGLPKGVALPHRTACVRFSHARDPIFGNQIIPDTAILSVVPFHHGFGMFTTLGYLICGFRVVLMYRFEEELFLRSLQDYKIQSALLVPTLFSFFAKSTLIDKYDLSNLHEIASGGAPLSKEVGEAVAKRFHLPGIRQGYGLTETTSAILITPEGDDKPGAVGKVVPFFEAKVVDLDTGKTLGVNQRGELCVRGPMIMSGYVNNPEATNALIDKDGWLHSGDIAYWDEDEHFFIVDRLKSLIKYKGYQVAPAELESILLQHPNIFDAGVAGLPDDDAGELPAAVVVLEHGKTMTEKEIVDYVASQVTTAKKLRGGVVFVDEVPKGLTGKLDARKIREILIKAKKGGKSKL
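Purified P. pyralis luciferase (10nM final) with 10uM D-luciferin and 10uM ATP (Km levels) in 50mM Tris acetate pH 7.5, 10mM Mg acetate, 0.01% Tween-20, 0.05% BSA; qHTS 6-point titration, ~60 µM downward; luminescence read.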
Active calls of the source: *; ? = inconclusive; . = not tested or not shown; [ ] = another dose, or the depositor's remark. A selection: hits, their analogues and other compounds. The true share with any hit is near 7.5%. The call rests on the fitted dose curve; in most records, active means well fitted curve in the direction sought with a large enough effect; inconclusive means small, poorly fitted or top-dose-only effect, or another doubt; inactive means no such curve, though single readings can be large; an effect the other way counts as inactive or inconclusive. Potency means the concentration at half of the fitted maximal effect.

SMILES	ELG1 genotoxic	Rab9 prom act	SMN2 splice up	NPC1 promoter act	Luc counter	FLuc modulator
C/C(=N\N=C(/N)c1nonc1N)c1ccc2c(c1)OCO2	?	0.89µM*	.	0.63µM*	.	2.7µM*
O=S(=O)(Nc1cccnc1)c1ccc(Cl)cc1	0%	-4%	-14%	-2%	-3%	-1%
Cc1ccc(CNC(=O)NC23CC4CC(CC(C4)C2)C3)cc1	-2%	-4%	-20%	-1%	0%	-1%
N#C/C(=C\c1ccc(OCc2ccc(C(=O)O)cc2)cc1)C(=O)NCc1ccccc1	3%	6%	.	-2%	.	-3%
CCc1ccc(C(=O)COC(=O)CNC(=O)CNS(=O)(=O)c2ccccc2)cc1	1%	3%	.	1%	.	19µM*
COc1ccc(S(=O)(=O)c2c(O)c3ccc(C(=O)Nc4ccccc4F)cc3[nH]c2=O)cc1	0%[9.26 µM]	4%	.	-4%	.	-17%
O=C(Nc1ccc(Br)cc1)c1ccc(N2C(=O)C3CCCCC3C2=O)cc1 (stereo not drawn)	1%	-3%	.	0%	.	0%
CCc1ccc(NC(=O)c2noc3c2CCc2ccccc2-3)cc1	?	?	22%	23%	-3%	11µM*
Cc1ccc2c(c1)c1c(n2C)-c2[nH]ncc2CC1	12%	23%	13%	7%	-3%	13µM*
O=C(Nc1cccc(/C=C/c2nc3ccccc3c(=O)[nH]2)c1)c1ccccc1Cl	0%	?	.	?	.	-12%
COc1cc(OC)c(NC(c2nnc(-c3ccccc3)o2)c2ccc(F)cc2Cl)cc1Cl (stereo not drawn)	.	.	-11%	.	.	-1%
CCOC(=O)c1sc(=NC(=O)c2cccc(OC)c2)n(C)c1C	15%	1.6µM*	.	3.5µM*	.	?
CSc1nc(N)n2nc(-c3ccccc3)cc2n1	10µM*	2.2µM*	.	2µM*	.	3.4µM*
Cc1ccc(C)c(NC(=O)c2cnc3n(c2=O)CCS3)c1	15%	4.5µM*	?	?	-5%	-18%
CC1CCCN(c2nc3ccsc3c(=O)s2)C1 (stereo not drawn)	13µM*	?	22µM*	?	-2%	15µM*
CCCC(=O)Nc1nc(-c2ccccc2)ns1	25%	?	?	?	-2%	17µM*
COC(=O)Cn1nc(C)c2c(C)n(-c3ccccc3)nc2c1=O	.	.	2%	.	.	-5%
Cc1ccc(/C=N/NC(=O)c2nn(C)cc2Cl)cc1	?	3.5µM*	11µM*	3.5µM*	?	1.5µM*
Cc1cc(C)c(C(=O)CSc2nnc(N)s2)cc1C	9%	15%	.	23%	.	-19%
CCc1nnc(NC(=O)CSc2ccc(-c3cccs3)nn2)s1	-14%	2%	-5%	0%	2%	11µM*
COc1cccc(OC)c1C(=O)Nc1cccc(C(=O)Nc2cccc(C(=O)O)c2)c1	-2%	7%	.	7%	.	9.5µM*
CCOc1cc(-c2cc(-c3ccccc3)nc(N)c2C#N)ccc1O	?	-3%	?	-1%	4%	-18%
COc1ccc(N/N=C/c2c(C(=O)O)ccc3ccccc23)cc1	6%	-38%	.	-38%	.	9.5µM*
CCCc1cc(=O)oc2c(C)c3c(cc12)CN(CCc1ccc(Cl)cc1)CO3	.	.	10%	.	.	-10%
COc1ccccc1NC(=O)C1CCN(S(=O)(=O)c2ccc3c(c2)oc(=O)n3C)CC1	.	.	-6%	.	.	-6%
COc1ccc(CCNc2ncnc3c2nnn3C)cc1OC	.	.	.	.	.	-2%
CCn1c(=O)c2cc(C(=O)NCc3ccc(F)cc3Cl)sc2c2ccccc21	.	.	-10%	.	.	0%
Cc1cccc(NC(=S)NC(=O)/C=C/c2ccco2)n1	?	3.5µM*	-5%	?	-2%	?
O=C(NC(=S)Nc1ccc(Br)cn1)c1cccs1	?	?	13µM*	?	0%	3.8µM*
Clc1ccc(Cc2ccc(SCc3ccccc3)nn2)c(Cl)c1	-5%	-1%	-1%	-3%	0%	-9%
